Source: PubChem (Sanford-Burnham Center for Chemical Genomics)
TRAIL sens C8 – sensitizes caspase-8 expressing cells to TRAIL. AID 624354. NB7+C8 cells + TRAIL, ATPlite viability luminescence. hit rate 1% among 360,000. inhibition (viability loss, TRAIL sensitization), % at 10 µM;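 active = compounds causing at least 50% loss of cell viability in the single-dose screen, relative to plate controls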
SENP8 block-1 – inhibitors of human SENP8 protease. inhibition, % at 10 µM. purified SENP8, Z-RLRGG-aminoluciferin cleavage, luminescence. AID 2540. Q96LD8. hit rate 1.2% among 330,000; in the data active = inhibition above about 50%
SENP6 block – inhibitors of human SENP6 protease. Recombinant SENP6 catalytic domain, aminoluciferin luminescence. inhibition, % at 10 µM. AID 2599. hit rate 1.8% among 330,000. Q9GZR1;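 active = inhibition above about 50% at the single tested dose, limit read from the data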;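 also: plate controls were DMSO wells with enzyme for no effect and DMSO wells lacking enzyme for full effect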
PPC-1+TRAIL kill – compounds killing PPC-1 cancer cells with TRAIL present (potentiator screen, no TRAIL-free arm); PPC-1 cells + TRAIL, ATPLite viability luminescence; cell killing (% activity), % at 4 µM or 5 µM; hit rate 0.41% among 220,000; AID 1443;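 active = cell killing above 50% in the first pass at 4 µM, then a duplicate retest at 5 µM averaging 50% or more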;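 also: plate controls were cells with TRAIL plus DMSO for no effect and medium-only wells lacking cells for full effect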
SENP7 inh – SENP7 protease inhibition; inhibition, % at 5 µM; hit rate 1.5% among 330,000; recombinant SENP7, Z-RLRGG-aminoluciferin luminescence, 40 min; Q9BQF6; AID 434973;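 active = inhibition above about 50% at the single test dose, limit read from the data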;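 also: plate controls were DMSO with enzyme for no effect and no enzyme buffer wells for full effect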
Target sequence (Q9BQF6 706-1050 limits assumed): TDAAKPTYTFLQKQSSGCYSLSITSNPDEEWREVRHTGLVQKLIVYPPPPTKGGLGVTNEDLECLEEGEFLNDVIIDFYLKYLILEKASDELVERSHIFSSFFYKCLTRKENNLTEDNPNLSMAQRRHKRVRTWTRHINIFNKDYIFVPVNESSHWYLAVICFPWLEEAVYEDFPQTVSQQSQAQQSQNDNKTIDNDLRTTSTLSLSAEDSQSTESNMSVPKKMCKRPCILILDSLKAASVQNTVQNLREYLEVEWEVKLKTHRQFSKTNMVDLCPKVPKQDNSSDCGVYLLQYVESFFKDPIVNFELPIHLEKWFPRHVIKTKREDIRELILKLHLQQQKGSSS
SENP8 block-2 – inhibitors of human SENP8 protease; hit rate 0.64% among 360,000; recombinant SENP8, Nedd8 substrate fluorescence; Q96LD8; inhibition, % at 20 µM; in the data active = inhibition mostly above about 40%, no sharp cut-off; inactive = mostly below about 27%
SENP8 confirm – human SENP8 inhibition, confirmed. shares compounds with SENP7 inh. Recombinant SENP8, Z-RLRGG-aminoluciferin luminescence, 60 min. inhibition, % at 12.5 µM. hit rate 40% among 6,200. AID 488912;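 active = mean inhibition across replicates above about 50%, limit read from the data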
SENP6 confirm – human SENP6 inhibition, confirmed; inhibition, % at 12.5 µM; hit rate 58% among 6,200; shares compounds with SENP7 inh; AID 488915; recombinant SENP6, Z-RLRGG-aminoluciferin luminescence
SENP7 confirm – confirmation of human SENP7 protease inhibitors | shares compounds with SENP7 inh | recombinant SENP7, Z-RLRGG-aminoluciferin luminescence, 40 min | inhibition, % at 12.5 µM | hit rate 69% among 6,200 | AID 488917
Casp3 SENP sel – caspase-3 inhibition (SENP selectivity assay). shares compounds with SENP7 inh. hit rate 60% among 6,200. inhibition, % at 12.5 µM. purified caspase-3, Z-DEVD-aminoluciferin luminescence, 60 min;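 active = mean inhibition above about 50%, limit read from the data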;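 also: plate controls were enzyme with DMSO for no effect and wells without caspase-3 for full effect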
Target sequence (P42574 28-227 limits assumed): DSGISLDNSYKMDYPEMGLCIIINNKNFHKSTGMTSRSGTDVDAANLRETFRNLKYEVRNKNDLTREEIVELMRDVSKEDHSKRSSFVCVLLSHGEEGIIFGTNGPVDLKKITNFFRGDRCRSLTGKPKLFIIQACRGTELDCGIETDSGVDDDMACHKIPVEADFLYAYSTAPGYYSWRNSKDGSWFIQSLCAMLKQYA
SENP luc ctr – luminescence interference (SENP counter-screen) | inhibition, % at 12.5 µM | Pre-incubated SENP8/Z-RLRGG-aminoluciferin, luciferase luminescence interference | hit rate 39% among 6,200 | shares compounds with SENP7 inh;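 active = mean inhibition above about 50% when retested at one dose, limit read from the data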;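 also: plate controls were DMSO wells with completed reaction for no effect and substrate without enzyme for full effect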
* marks the source's active call; other numbers are inactive results. Only some compounds are listed: those with a hit (about 3% of all), similar ones and a draw of the others.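 The calls were made as follows, unless noted: active = mean inhibition above about 50% in the one-dose retest (limit read from the data); inactive = the rest.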

`O=c1cc(-c2ccccc2)[nH]n1-c1ccc([N+](=O)[O-])cc1` gave TRAIL sens C8 3.2, SENP8 block-1 79.2*, SENP6 block 83.8*, PPC-1+TRAIL kill 23.3, SENP7 inh 25.3, SENP8 block-2 39.7, SENP8 confirm 85.9*, SENP6 confirm 92.9*, SENP7 confirm 99.7*, Casp3 SENP sel 90.0* and SENP luc ctr 70.7*.
For COc1ccc(-c2n[nH]c(=S)n2-c2ccc(C)cc2)cc1OC the results were TRAIL sens C8 -3.7, SENP8 block-1 3.4, SENP6 block 11.9, SENP7 inh 0.3 and SENP8 block-2 -2.2.
For O=C(Nc1nccs1)c1sc2ccccc2c1Cl the results were TRAIL sens C8 74.3*, SENP8 block-1 75.3*, SENP6 block 87.7*, PPC-1+TRAIL kill 38.8, SENP7 inh 70.7*, SENP8 block-2 -88.5, SENP8 confirm 1.8, SENP6 confirm 58.2*, SENP7 confirm 90.9*, Casp3 SENP sel 69.6* and SENP luc ctr 6.9.
Cc1ccc(N2C(=O)CC(Nc3ccc(Cl)c(S(=O)(=O)N(C)C)c3)C2=O)c(C)c1 (stereo not drawn) was read as TRAIL sens C8 -6.4, SENP8 block-1 -7.4, SENP6 block -19.2, PPC-1+TRAIL kill 12.1, SENP7 inh -5.7 and SENP8 block-2 -0.9.
Screening Cc1cccc(/C(N)=N/OC(=O)CCC2CCCCC2)c1 returned TRAIL sens C8 -2.6, SENP8 block-1 -4.4, SENP6 block 82.7*, PPC-1+TRAIL kill 10.6, SENP7 inh 31.5, SENP8 block-2 11.3, SENP8 confirm 67.3*, SENP6 confirm 90.2*, SENP7 confirm 98.3*, Casp3 SENP sel 86.4* and SENP luc ctr 82.7*.
Screening O=C(Nc1ccncc1)c1ccc2ccccc2c1 returned TRAIL sens C8 -1.8, SENP8 block-1 -10.2, SENP6 block -13.6, PPC-1+TRAIL kill 13.4, SENP7 inh 15.8 and SENP8 block-2 16.7.
For Cc1ccc(C(=O)Cc2nc3ccccc3[nH]2)cc1 the results were TRAIL sens C8 8.7, SENP8 block-1 -1.5, SENP6 block -20.4, SENP7 inh 4.2 and SENP8 block-2 -3.0.
`Cc1ccsc1/C=N/Nc1nc2ccccc2s1` gave TRAIL sens C8 24.6, SENP8 block-1 72.0*, SENP6 block 86.7*, PPC-1+TRAIL kill 21.4, SENP7 inh 85.6*, SENP8 block-2 -173.3, SENP8 confirm -8.8, SENP6 confirm 61.9*, SENP7 confirm 86.7*, Casp3 SENP sel 47.0 and SENP luc ctr 58.1*.
For CCC1CSC(Nc2ccc(C(=O)/C=C/c3cccc(C)c3)cc2)=N1 (stereo not drawn) the results were TRAIL sens C8 7.7, SENP8 block-1 -1.1, SENP6 block 53.8*, PPC-1+TRAIL kill 7.6, SENP7 inh 4.1, SENP8 block-2 -109.1, SENP8 confirm -14.6, SENP6 confirm -15.4, SENP7 confirm -21.9, Casp3 SENP sel -5.3 and SENP luc ctr -0.1.
For O=C(Nc1ccc(Br)cn1)c1ccc(Br)s1 the results were TRAIL sens C8 37.2, SENP8 block-1 39.3, SENP6 block 50.5*, SENP7 inh 47.6, SENP8 block-2 11.0, SENP8 confirm 10.5, SENP6 confirm 15.5, SENP7 confirm 76.9*, Casp3 SENP sel 39.9 and SENP luc ctr 27.1.
For CN1CCN(CCNC(=O)c2ccc(CS(=O)c3ccc(Br)cc3)o2)CC1 (stereo not drawn) the results were TRAIL sens C8 13.3 and SENP8 block-2 10.8.
Screening O=C(C[n+]1ccc(C(=O)c2ccccc2)cc1)Nc1cccc([N+](=O)[O-])c1 returned TRAIL sens C8 -0.8 and SENP8 block-2 15.6.
Screening NC(=O)C1CCCN(CC(=O)Nc2cc(S(=O)(=O)N3CCOCC3)ccc2N2CCCC2)C1 (stereo not drawn) returned TRAIL sens C8 -10.6, SENP8 block-1 0.4, SENP6 block 2.1, SENP7 inh 4.2 and SENP8 block-2 3.3.
Screening CN=c1scc(-c2cccs2)n1/N=C/c1ccc(O)c(O)c1O returned TRAIL sens C8 90.8*, SENP8 block-1 82.3*, SENP6 block 79.2*, PPC-1+TRAIL kill 38.3, SENP7 inh 57.2*, SENP8 block-2 30.1, SENP8 confirm 94.7*, SENP6 confirm 95.0*, SENP7 confirm 99.2*, Casp3 SENP sel 80.1* and SENP luc ctr 82.3*.
Cc1ccc(S(=O)(=O)Cc2ccc(C(=O)OCc3ccccc3)cc2)cc1 was read as TRAIL sens C8 1.2, SENP8 block-1 5.9, SENP6 block -13.3, PPC-1+TRAIL kill -1.5, SENP7 inh 0.2 and SENP8 block-2 11.5.
Cc1cnc(NC(=O)c2ccc3c(c2)OCCO3)s1 was read as TRAIL sens C8 94.4*, SENP8 block-1 84.3*, SENP6 block 90.7*, SENP7 inh 91.7*, SENP8 block-2 -411.4, SENP8 confirm 47.2, SENP6 confirm 84.4*, SENP7 confirm 96.7*, Casp3 SENP sel 78.7* and SENP luc ctr 0.0.
Screening Cc1cccc(/C(N)=N/OC(=O)c2ccoc2C)c1 returned TRAIL sens C8 90.9*, SENP8 block-1 94.3*, SENP6 block 96.8*, SENP7 inh 98.4*, SENP8 block-2 14.5, SENP8 confirm 96.8*, SENP6 confirm 97.2*, SENP7 confirm 101.7*, Casp3 SENP sel 97.3* and SENP luc ctr 95.5*.
O=C(Nc1ccc2c(c1)OCO2)c1ccc(COc2ccc3c(c2)CCC3)o1 was read as TRAIL sens C8 -14.6, SENP8 block-1 24.2, SENP6 block 53.7*, PPC-1+TRAIL kill 7.5, SENP7 inh -5.0, SENP8 block-2 5.9, SENP8 confirm 15.7, SENP6 confirm 30.3, SENP7 confirm 36.6, Casp3 SENP sel 14.2 and SENP luc ctr 19.6.
`COc1cccc(NC(=O)COC(=O)COc2ccccc2[N+](=O)[O-])c1` gave TRAIL sens C8 -8.0, SENP8 block-1 -8.5, SENP6 block -27.2, PPC-1+TRAIL kill 14.4, SENP7 inh -3.1 and SENP8 block-2 10.5.
